Assay results: PubChem BioAssay (NCI)
About 79,000 compounds went through this panel and 15% of them were active in at least one assay; those are over-represented in the sample as a whole. Calls of active or inactive are those of the source. Cut-off read from the data, not from the text of the source: active = growth inhibition above about 70%; inactive = the rest.

What was measured:
[1] = NCI Yeast Anticancer Drug Screen. Data for the rad52 strain (AID 147);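 note: 0% = growth of vehicle-treated control cultures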; conditions: S. cerevisiae rad52 mutant growth inhibition, active compounds read high
Summary of the method: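 The repair-mutant yeast strain was incubated with compounds, then growth was read and inhibition derived relative to vehicle.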

[2] = NCI Yeast Anticancer Drug Screen. Data for the wt1 strain (AID 149);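 note: 0% = growth of vehicle-treated wt1 cultures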; conditions: S. cerevisiae wt1 strain (SPY 50644) growth inhibition, active compounds read high
Summary of the method: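 The wt1 strain was treated with compounds, and growth was compared with vehicle-treated cultures to give inhibition.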

[3] = NCI Yeast Anticancer Drug Screen. Data for the rad50EPP+ strain (AID 151);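 note: 0% = growth of vehicle-treated control cultures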; conditions: S. cerevisiae rad50 mutant strain, active compounds read high
Summary of the method: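 Vehicle-normalised growth inhibition; rad50EPP+ yeast strain, altered in DNA damage repair, compound-treated.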

[4] = NCI Yeast Anticancer Drug Screen. Data for the mgt1 strain (AID 153); conditions: S. cerevisiae mgt1 mutant growth inhibition, active compounds read high
Summary of the method: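 Vehicle-normalized growth inhibition is determined in mgt1 yeast, a strain selected for a defined alteration in DNA repair or cell cycle control.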

[5] = NCI Yeast Anticancer Drug Screen. Data for the rad50 strain (AID 155);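 note: 0% = growth of vehicle-only cultures of the same strain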; conditions: S. cerevisiae rad50 strain growth inhibition, active compounds read high
Summary of the method: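 Cells are treated with compound, grown, and their growth is then scored against vehicle-only cultures of the same repair-deficient yeast strain.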

[6] = NCI Yeast Anticancer Drug Screen. Data for the mec2-1 strain (AID 157); conditions: S. cerevisiae mec2-1 strain, active compounds read high
Summary of the method: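 Mutant yeast (mec2-1) grown with compound; growth inhibition relative to vehicle control reported.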

[7] = NCI Yeast Anticancer Drug Screen. Data for the rad14 strain (AID 159);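 note: 0% = growth of vehicle-treated control cultures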; conditions: S. cerevisiae rad14 strain growth inhibition, active compounds read high
Summary of the method: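 Readout: yeast growth inhibition, referenced to vehicle-only cultures. Strain bears a defined alteration in DNA damage repair.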

[8] = NCI Yeast Anticancer Drug Screen. Data for the sgs1 mgt1 strain (AID 161);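 note: 0% = growth of cultures given vehicle only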; conditions: S. cerevisiae sgs1 mgt1 strain, active compounds read high
Summary of the method: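 Yeast cells carrying a defined DNA-repair defect were exposed to test compounds. Growth inhibition was measured relative to vehicle-treated controls.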

[9] = NCI Yeast Anticancer Drug Screen. Data for the CLN2oe strain (AID 163);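 note: 0% = growth of vehicle-only control cultures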; conditions: S. cerevisiae CLN2oe strain, active compounds read high
Summary of the method: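 Compounds are applied to yeast harbouring a defined cell-cycle control change; reduced growth compared with vehicle-treated controls gives the value.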

[10] = NCI Yeast Anticancer Drug Screen. Data for the cln2 rad14 strain (AID 165);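 note: 0% = growth equal to vehicle treated cultures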; conditions: S. cerevisiae cln2 rad14 strain, active compounds read high
Summary of the method: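 Readout is yeast growth inhibition versus vehicle-treated controls, using a strain with cln2 and rad14 alterations exposed to compound.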

[11] = NCI Yeast Anticancer Drug Screen. Data for the bub3 strain (AID 167); conditions: S. cerevisiae bub3 mutant strain, active compounds read high
Summary of the method: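 Part of a panel of yeast mutants defective in DNA damage repair or cell cycle regulation. Each strain is grown with compound, and inhibition is calculated relative to solvent-treated cultures.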

[12] = NCI Yeast Anticancer Drug Screen. Data for the wt2 strain (AID 169);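 note: 0% = growth of vehicle-treated yeast cultures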; conditions: S. cerevisiae wt2 strain growth inhibition, active compounds read high
Summary of the method: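 Against vehicle-treated controls, the growth of yeast exposed to each compound was compared, and the inhibition was recorded.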

[13] = NCI Yeast Anticancer Drug Screen. Data for the mlh1 strain (AID 171);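 note: 0% = growth of vehicle-treated control cultures of the same strain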; conditions: S. cerevisiae mlh1 strain growth inhibition, active compounds read high
Summary of the method: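 Measured: yeast growth. Reference: vehicle-treated controls. Organism: strain with a defined alteration affecting DNA damage repair or cell cycle control, treated with compound.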

[14] = NCI Yeast Anticancer Drug Screen. Data for the sgs1 strain (AID 173);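 note: 0% = growth of vehicle-only control cultures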; conditions: S. cerevisiae sgs1 mutant, active compounds read high
Summary of the method: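 Each compound was added to cultures of the altered yeast strain. Growth was recorded, and inhibition was derived by comparison with vehicle controls.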

[15] = NCI Yeast Anticancer Drug Screen. Data for the mlh1 rad18 strain (AID 175); conditions: S. cerevisiae mlh1 rad18 strain growth inhibition, active compounds read high
Summary of the method: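 Genetically defined yeast (DNA repair-deficient) exposed to compounds; growth inhibition determined relative to vehicle.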

[16] = NCI Yeast Anticancer Drug Screen. Data for the rad18 strain (AID 177); conditions: S. cerevisiae rad18 mutant growth inhibition, active compounds read high
Summary of the method: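 Vehicle-treated cultures served as the baseline for scoring compound-induced growth inhibition in DNA-repair-mutant yeast.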

[17] = at 5.0 µM (retest, dose inferred, filed as 0.5)
[18] = at 50.0 µM (retest, dose inferred, filed as 5.0)

Measured: growth inhibition

ClCCn1c(CCl)nc2ccc(Cl)cc21
inactive: [1]; at 1.2 µM -34% | [1]; at 3.7 µM -41% | [1]; at 11.0 µM -8% | [1]; at 33.0 µM 69% | [2]; at 1.2 µM -52% | [2]; at 3.7 µM -61% | [2]; at 11.0 µM -53% | [2]; at 33.0 µM 52% | [3]; at 1.2 µM -12% | [3]; at 3.7 µM 6% | [3]; at 11.0 µM 9% | [3]; at 33.0 µM 48% | [4]; at 1.2 µM -29% | [4]; at 3.7 µM -32% | [4]; at 11.0 µM -16% | [5]; at 1.2 µM -20% | [5]; at 3.7 µM -11% | [5]; [17] 19% | [5]; at 11.0 µM -3% | [5]; at 33.0 µM 63% | [5]; [18] 54% | [6]; at 1.2 µM -27% | [6]; at 3.7 µM -49% | [6]; [17] 18% | [6]; at 11.0 µM -10% | [7]; at 1.2 µM -8% | [7]; at 3.7 µM 0% | [7]; at 11.0 µM 10% | [8]; [17] 18% | [9]; at 1.2 µM 4% | [9]; at 3.7 µM 8% | [9]; at 11.0 µM 34% | [9]; at 33.0 µM 58% | [10]; [17] 7% | [10]; [18] 7% | [10]; at 50.0 µM 41.2% | [11]; at 1.2 µM -20% | [11]; at 3.7 µM -25% | [11]; [17] 13% | [11]; at 11.0 µM -15% | [11]; at 33.0 µM 60% | [11]; [18] 46% | [12]; at 1.2 µM -10% | [12]; at 3.7 µM -13% | [12]; at 11.0 µM 8% | [13]; at 1.2 µM -30% | [13]; at 3.7 µM -31% | [13]; at 11.0 µM -18% | [13]; at 33.0 µM 67% | [14]; at 1.2 µM -19% | [14]; at 3.7 µM -31% | [14]; at 11.0 µM 10% | [14]; at 33.0 µM 60% | [15]; [17] 26% | [16]; at 1.2 µM -29% | [16]; at 3.7 µM -14% | [16]; at 11.0 µM 30%
active: [1]; at 100.0 µM 98% | [2]; at 100.0 µM 97% | [3]; at 100.0 µM 91% | [4]; at 33.0 µM 71% | [4]; at 100.0 µM 98% | [5]; at 50.0 µM 72.7% | [5]; at 100.0 µM 97% | [6]; at 33.0 µM 76% | [6]; [18] 75% | [6]; at 50.0 µM 84% | [6]; at 100.0 µM 95% | [7]; at 33.0 µM 70% | [7]; at 100.0 µM 99% | [8]; [18] 73% | [8]; at 50.0 µM 83.6% | [9]; at 100.0 µM 97% | [11]; at 50.0 µM 81.5% | [11]; at 100.0 µM 96% | [12]; at 33.0 µM 77% | [12]; at 100.0 µM 98% | [13]; at 100.0 µM 98% | [14]; at 100.0 µM 98% | [15]; [18] 75% | [15]; at 50.0 µM 79% | [16]; at 33.0 µM 78% | [16]; at 100.0 µM 98%

COC(=O)/C=C1/OC(c2ccc(Br)cc2)=C(Br)C1=O
inactive: [1]; at 1.2 µM -25% | [1]; at 3.7 µM -22% | [1]; at 11.0 µM -18% | [1]; at 33.0 µM -7% | [1]; at 100.0 µM 38% | [2]; at 1.2 µM -16% | [2]; at 3.7 µM -13% | [2]; at 11.0 µM -29% | [2]; at 33.0 µM -11% | [2]; at 100.0 µM 16% | [3]; at 1.2 µM -6% | [3]; at 3.7 µM -7% | [3]; at 11.0 µM 0% | [3]; at 33.0 µM 59% | [4]; at 1.2 µM 3% | [4]; at 3.7 µM 3% | [4]; at 11.0 µM -7% | [4]; at 33.0 µM 7% | [5]; at 1.2 µM -35% | [5]; at 3.7 µM -28% | [5]; [17] 3% | [5]; at 11.0 µM -5% | [5]; at 33.0 µM -11% | [5]; [18] 36% | [5]; at 50.0 µM 17.6% | [5]; at 100.0 µM 65% | [6]; at 1.2 µM 9% | [6]; at 3.7 µM -1% | [6]; [17] 18% | [6]; at 11.0 µM -5% | [6]; at 33.0 µM 8% | [6]; at 50.0 µM 18.8% | [7]; at 1.2 µM -4% | [7]; at 3.7 µM -16% | [7]; at 11.0 µM -15% | [7]; at 33.0 µM -21% | [8]; [17] 12% | [8]; [18] 16% | [9]; at 1.2 µM 8% | [9]; at 3.7 µM 10% | [9]; at 11.0 µM 10% | [9]; at 33.0 µM 26% | [9]; at 100.0 µM 59% | [10]; [17] 2% | [10]; [18] 14% | [10]; at 50.0 µM 33.8% | [11]; at 1.2 µM 20% | [11]; at 3.7 µM 6% | [11]; [17] 32% | [11]; at 11.0 µM -12% | [11]; [18] 40% | [12]; at 1.2 µM -25% | [12]; at 3.7 µM -22% | [12]; at 11.0 µM -20% | [13]; at 1.2 µM -18% | [13]; at 3.7 µM -4% | [13]; at 11.0 µM -14% | [13]; at 33.0 µM -12% | [13]; at 100.0 µM 27% | [14]; at 1.2 µM -18% | [14]; at 3.7 µM -16% | [14]; at 11.0 µM -17% | [14]; at 33.0 µM -27% | [14]; at 100.0 µM 16% | [15]; [17] 11% | [15]; [18] 49% | [16]; at 1.2 µM -30% | [16]; at 3.7 µM -14% | [16]; at 11.0 µM -12% | [16]; at 33.0 µM 41%
active: [3]; at 100.0 µM 97% | [4]; at 100.0 µM 87% | [6]; [18] 85% | [6]; at 100.0 µM 71% | [7]; at 100.0 µM 78% | [8]; at 50.0 µM 86.2% | [11]; at 33.0 µM 70% | [11]; at 50.0 µM 72.8% | [11]; at 100.0 µM 95% | [12]; at 33.0 µM 76% | [12]; at 100.0 µM 95% | [16]; at 100.0 µM 92%
